The structures appear in SMILES notation. Screen size: about 2,200 compounds; about 480 (22%) were called active. No rule for the calls is given here. The list is a sample of the results. Entries with a potency or affinity are not part of this list.

This assay in a line: S. Typhimurium GFP fluorescence dose response in modified counterscreen for PhoP regulon inhibitor project (AID 1981).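 Also: 0% = induced DMSO wells and 100% = uninduced wells.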 Conditions: 4 h; series mostly up to 150 µM; inhibition: at the top concentration.
Take `Cc1ccc(NC2CC(=O)N(Cc3ccccc3)C2=O)cc1` (stereo unspecified): the “inhibition” value is -19.2% (inactive).
The value for `NC(=O)C1(NC(=O)[C@@H]2CC3(CC(c4cccc(NC(=O)[C@@H]5CCC(=O)N5)c4)=NO3)CN2C(=O)Cc2ccc(Cl)cc2)CC1` (stereo partly specified) was -10.6% (inactive).
The result for `Cc1ccc(C=Nc2ccccc2C(N)=O)s1` reads -22% (inactive); that for `CC(=O)Nc1ccc(-c2nnc(SCc3c(C)cc(C)cc3C)n2C)cc1`, 8.18% (inactive); that for `O=C(NCc1cccs1)c1cccc(Nc2nc3ccc(Br)cc3[nH]2)c1`, 5.95% (inactive).
The value for `Nc1c(C(=O)NCCc2ccc(Cl)cc2)sc2ccc(S(=O)(=O)N3CCCCC3)cc12` was 2% (inactive).
On to `CCCCCCCCNc1ncnc2ccccc12`, for which the “inhibition” value is 21.5% (inactive).
As to `Clc1ccc(OCCn2ccnc2)c(Br)c1`, the “inhibition” value was 4.2% (inactive).
The value for `Cc1ccc(N2C(=O)CC(Nc3ccccc3)C2=O)cc1` (stereo unspecified) was -5.83% (inactive); that for `COC(=O)c1sccc1N/N=C(\C)c1ccc(F)c(Cl)c1` was 4.52% (inactive); that for `CCN(CC(=O)N1CCN(Cc2ccccc2)CC1)S(=O)(=O)c1ccc(F)cc1` was -7.07% (inactive).
The value for `O=C(Nn1c(O)c(C=C2N=c3ccccc3=N2)sc1=S)c1ccc(Cl)cc1` was -10.5% (inactive).
The result for `C=CCn1c(SCC(=O)Nc2nnc(CC)s2)nnc1-c1cccnc1` reads -22.6% (inactive); that for `Cc1ccc(C)c(NC(=O)C(Sc2nnc(-c3cccs3)o2)c2ccccc2)c1` (stereo unspecified), 3.64% (inactive).
Take `CN(c1ccccc1)S(=O)(=O)c1ccc(C(=O)Nc2nnc(-c3ccc(F)cc3)o2)cc1`: the “inhibition” value is -10.1% (inactive).
The result for `Cc1cc(-c2c(C)n([O-])c(C)c(C)[n+]2=O)ccc1F` reads -12.9% (inactive); that for `COc1cc(C(=O)NC(=S)Nc2ccc3oc(=O)ccc3c2)cc(OC)c1OC`, -16.2% (inactive); that for `CC1(C)CC(=O)C2=C(C1)OC1=C(C(=O)CC(C)(C)C1)C2c1ccc(O)cc1O`, 17.2% (inactive).
The value for `Cc1cc(Nc2ccccc2F)n2ncnc2n1` was -1.64% (inactive); that for `C/C(=N\N=C(/N)SC1CC(=O)N(c2cccc(Cl)c2)C1=O)c1cccs1` (stereo unspecified) was 6.99% (inactive); that for `CCCCCCNCc1cccc(Br)c1` was -5.86% (inactive).
The value for `Cc1ccccc1NC(=O)Nc1cccs1` was 0.01% (inactive); that for `O=C(c1cc(-c2cccs2)nc2ccccc12)N1CCN(c2ccccc2O)CC1` was 39.2% (inactive); that for `CCC1=NNc2cccc3c(OC)ccc1c23` was -16.9% (inactive).
`O=C1Nc2ccccc2C12OCC1(CO2)COC2(OC1)C(=O)Nc1ccccc12` (stereo unspecified): the “inhibition” value is 35% (inactive).
The value for `Cc1ccc2nc(SCC(=O)NCc3ccco3)[nH]c2c1` was -4.71% (inactive); that for `Cc1ccc(C(C)C)c(OCC(=O)N2CCN(Cc3nc4cc([N+](=O)[O-])ccc4n3C)CC2)c1` was 1.95% (inactive).
The result for `Cc1cc(C)cc(-n2nc(C)cc2N)c1` reads -5.73% (inactive); that for `CCCN1C(=O)SC(CC(=O)Nc2ccc(Br)cc2)C1=O` (stereo unspecified), 4.65% (inactive).
The value for `Cn1c(NCc2cccs2)nc2ccccc21` was -15.4% (inactive); that for `CC1CCC(C(C)C)C(OC(=O)Cn2c(-c3ccc(Cl)cc3)[n+](C)c3ccccc32)C1` (stereo unspecified) was 24.2% (inactive); that for `CC(C)[C@@H]1CC[C@@H](C)C[C@H]1OC(=O)C[n+]1cc(-c2ccc(Cl)cc2)n2c1CCCCC2` was 7.76% (inactive).
Take `NC[C@@]12CCCC1C1CCC2C1` (stereo partly specified): the “inhibition” value was -33.1% (inactive).
The value for `CN(C)S(=O)(=O)Oc1ccsc1C(=O)Nc1ccccc1Cl` was -4.31% (inactive); that for `COC(=O)c1cccc(NC(=O)CCCOc2ccccc2)c1` was -9.35% (inactive).
Regarding `O=C(CSC1CC(=O)N(CCc2ccccc2)C1=O)Nc1cccc(Cl)c1` (stereo unspecified), the “inhibition” value was 18.6% (inactive).
The value for `Nc1ccc2nc(SCC(=O)Nc3ccc(N4CCOCC4)c(Cl)c3)sc2c1` was 4.06% (inactive); that for `Cc1cccc(NC(=O)CCC(=O)OCc2ccc(Br)cc2)c1` was -11.4% (inactive).
Take `Cc1nc2ccccc2n1CC(=O)N/N=C\C=C\c1ccccc1`: the “inhibition” value is 3.06% (inactive).
The result for `O=C(CCN1C(=O)c2ccccc2C1=O)Nc1ccc(-c2cn3ccsc3n2)cc1` reads -5.3% (inactive).
The result for `CC(C)(C)n1ncc2c(=O)n(CC(=O)Nc3ccc4c(c3)OCO4)cnc21` reads 4.98% (inactive).
The value for `O=C1NC(=Nc2ccccc2)/C(=C/c2ccco2)S1` was 14.3% (inactive); that for `COC(=O)c1ccc(CSc2nnnn2-c2ccccc2)o1` was -0.29% (inactive).
Take `O=C1c2ccccc2C(=O)N1CCCc1nc(-c2ccccn2)no1`: the “inhibition” value was 1.57% (inactive).
The value for `O=C(/C=C/c1ccccc1)N/C(=C/c1ccccc1)C(=O)N1CCOCC1` was -23% (inactive); that for `CCCOc1ccc(Br)cc1CSC(=N)N` was 39.9% (inactive); that for `C=CCOc1ccc(Br)cc1/C=N/O` was -2.94% (inactive).
The value for `COC(=O)c1ccc(NC(=O)c2ccc(N(C)S(C)(=O)=O)cc2)cc1` was 1.77% (inactive).
The result for `CC1CCCCN1CCNS(=O)(=O)c1ccc2c(c1)oc(=O)n2C` (stereo unspecified) reads -2.5% (inactive).
Regarding `O=C1NC2=C(CCc3ccccc32)C(c2ccc(Br)cc2)N1` (stereo unspecified), the “inhibition” value was -14.1% (inactive).
With `Cc1ccccc1NC(=O)c1ccc(-n2cncn2)nc1`, the “inhibition” value was 2.26% (inactive).
The result for `CCc1nc2ccccc2c2nc3ccccc3n12` reads -2.87% (inactive).
The result for `CCOC(=O)CC(=O)CSc1nc2c(c(C)c1C#N)CCC2` reads -1.08% (inactive).
The value for `N/C(=N\c1nc2ccccc2o1)NC(=O)c1ccccc1F` was -12.1% (inactive); that for `CC(=O)Nc1cc(N=Cc2ccc(O)cc2O)c(Cl)cc1Cl` was 33.6% (inactive).
`Oc1ccc(/C=N/NC2=NCCCCC2)c(O)c1`: the “inhibition” value was 5.44% (inactive).
With `O=C(N/N=C/c1ccc(O)cc1O)/C(=C/c1ccccc1)CCO`, the “inhibition” value is 7.5% (inactive).
The result for `Oc1ccc(/C=N/n2cnn(Cc3ccccc3Cl)c2=S)c(O)c1` reads 3.42% (inactive); that for `CC1C(=O)NN=C1C(=O)N/N=C\c1ccc(O)cc1O` (stereo unspecified), -28.1% (inactive); that for `Cc1ccc2nc(SCCCCOc3ccccc3)[nH]c2c1`, -12.1% (inactive).
Take `CCOC(=O)CN1C(=O)C(C)(C)Oc2ccc(C(=O)Nc3ccccc3OC)cc21`: the “inhibition” value is -3.35% (inactive).
Turning to `O=C(Nc1cc(C(F)(F)F)ccc1N1CCOCC1)c1ccc(Br)o1`, the “inhibition” value is -20.1% (inactive).
The result for `COc1ccc(C)cc1NC(=O)C(Sc1nnc(-c2ccncc2)n1-c1ccc(Cl)cc1)c1ccccc1` (stereo unspecified) reads -3.05% (inactive).
As for `Cc1ccc(N=Cc2sc(O)c3ccccc23)cc1`, the “inhibition” value was -19.9% (inactive).
For `O=C1CSC(=S)N1c1ccc(F)cc1`, the “inhibition” value was 18.8% (inactive).
The value for `CC(=O)Nc1nc(-c2ccc(Cl)cc2)nc(C)c1C(C)=O` was -11.7% (inactive).
